In the supplement of paper PMC6555819:

Key:
Assay in all cases: PBM binding z-score (relative to random genomic background probes); higher = stronger binding; sequences stand for … in GC…GCGATTGACAGCGTAGAATGAAGG
[1] = system: RARb homodimer (NR concentration 270 nM)
Method in brief: (§1)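 Custom Agilent 4×180K protein-binding microarrays carried double-stranded probes, each with a 34-nt variable region. These regions held direct-repeat seeds, single-nucleotide variants, half-site ablations and random human genomic background sequences. Ligand-free nuclear receptor dimers were incubated on the arrays for 1 h, antibodies against each partner (one per run) detected binding, and scanned fluorescence was regression-normalized. Binding z-scores take the random background probes as reference.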

[2] = system: RARg:RXRa (NR concentration 270 nM, RXRa partner concentration 90 nM)
Method in brief: as §1

[3] = system: RARg homodimer (NR concentration 270 nM)
Method in brief: as §1

[4] = system: RXRa DBDmut IVT, anti-RXR (DBD mutation: RXRa K156A/R161A, NR concentration 90 nM)
Method in brief: as §1

[5] = system: RXRa homodimer (NR concentration 180 nM)
Method in brief: as §1

[6] = system: THRa:RXRa (NR concentration 90 nM, RXRa partner concentration 90 nM)
Method in brief: as §1

[7] = system: THRa homodimer (NR concentration 90 nM)
Method in brief: as §1

[8] = system: VDR:RXRa (NR concentration 270 nM, RXRa partner concentration 90 nM)
Method in brief: as §1

[9] = system: VDR homodimer (NR concentration 270 nM)
Method in brief: as §1

Row | Sequence | PBM binding z-score [1] | PBM binding z-score [2] | PBM binding z-score [3] | PBM binding z-score [4] | PBM binding z-score [5] | PBM binding z-score [6] | PBM binding z-score [7] | PBM binding z-score [8] | PBM binding z-score [9]
1 | TCTCGGAGGACACGAAAGGTCAGAGCCCGACATC | 4.82 | 4.91 | 5.5 | 0.988 | 3.95 | 3.67 | 1.25 | 3.26 | 1.26
2 | CCGACTGGGGAAGAAAGGTTACCATACCATCCGG | 1.97 | 0.982 | 0.848 | -0.897 | 1.49 | 1.09 | -0.21 | 0.522 | -0.0513
3 | ACAGATAGGTGAGTGAAGGTAACTCAGCTGGACG | 0.126 | 0.246 | 0.547 | -0.347 | 0.347 | 1.65 | -0.341 | -0.335 | -0.149
4 | AATACAGGGTAATCGTAGGCCAGAGTACGCACAG | 0.578 | 0.923 | 0.637 | -0.324 | 0.61 | 1.34 | -0.13 | 0.0104 | 0.508
5 | CATTCAGGGTCAGCTAGGCCAGAGTAGGGACGGC | 3.59 | 4.64 | 5.03 | 2 | 5.08 | 3.44 | 1.31 | 4.34 | 1.42
6 | CGTCCAAAGTCAAGGTCAGTGAAAGAGACTCGAA | 3.54 | 3 | 3.58 | 1.13 | 2.53 | 3.03 | 2.06 | 2.11 | 1.29
7 | GGAACGAGGGCATTCGAGTTTATAGCATGGCGAT | 0.829 | 1.22 | 1.53 | 3.83 | 0.915 | 3.48 | -0.483 | 5.31 | 4.64
8 | GAACCAAGGTGAATAGGTCGTTGATGAGTAGGCG | 1.78 | 2.53 | 1.25 | -0.268 | 2 | 1.77 | 0.124 | 0.843 | -0.00141
9 | TTACCAAGTTGAGCTGAGGTCGTTGATCCAACTC | 0.944 | 0.311 | 0.0622 | 0.245 | 0.839 | 4.34 | 1.77 | 2.7 | 2.04
10 | AATCAAAGTTCATCTAGGTAACGTAAGATATGCT | 3.95 | 5.18 | 5.7 | 4.69 | 4.44 | 3.23 | 0.0393 | 5.13 | 4.45
11 | GATACAGGGTCAGCTAGAGGCCAGCGTATGGAAA | 3.69 | 6.91 | 5.12 | 0.996 | 4.79 | 3.11 | 0.434 | 3 | 0.825
12 | CAAACTAGGTCACGAAAGGTCGAAGTCGAATGAC | 5 | 6.14 | 6.69 | 2.17 | 5.66 | 4.65 | 1.9 | 5.72 | 2.3
13 | AATACAGGGTCATCGTAGGCCACAGTACGCACAG | 4.02 | 6 | 5.52 | 3.39 | 6.9 | 4.93 | 1.72 | 5.63 | 3.13
14 | CCAGACAGGTGACAAGGTAACTCAGCCTCGATTA | 0.759 | 0.862 | 0.728 | 0.06 | 0.446 | 1.24 | 0.784 | 0.0377 | -0.45
15 | GCTCACGGGTCAAAGGTTATAGCATGAATAGAAT | 3.32 | 6.64 | 4.64 | 2.36 | 9.1 | 3.78 | -0.0294 | 5.38 | 1.19
16 | CAAACTAGGTCACACAGGTCAAAGTCCGTGCGTA | 5.02 | 6.04 | 5.85 | 2.27 | 5.62 | 4.13 | 2.13 | 6.73 | 4.16
17 | CGTCACAGTTCAACTAAGGTAACGTAAAGCACGC | 2.56 | 3.25 | 3.37 | 3.38 | 2.76 | 5.11 | 2.19 | 2.92 | 2.16
18 | GCTCGGAGGACAAGCTCAGAGCTTTGTCCGTAGA | -0.256 | -0.416 | 0.0982 | -0.613 | -1.03 | 0.34 | -0.504 | -0.646 | -0.467
19 | TTACCTAGGTGAGCTGAGGTCGTTGATCCAACTC | 1.32 | 0.757 | 0.325 | 0.055 | 1.01 | 4.18 | 2.11 | 3.05 | 1.73
20 | ATCTCTAGGTAAAGATAGTTCAATGAATGCAAAT | 1.4 | 1.08 | 1.05 | 0.373 | 0.737 | 1.05 | -0.0901 | 1.61 | 1.15
21 | CCTAGCAGGCCAATCTGGGTCCCTCAAGGCTTGA | -0.121 | -0.601 | -0.841 | -0.491 | -0.782 | 0.746 | -0.658 | -0.831 | -0.612
22 | TCATATAGGTATTACAGGTGAAAGTCGGCATCTA | 0.804 | 0.652 | 0.438 | 1.81 | 1.35 | 0.854 | 0.684 | 1.34 | 0.524
23 | GATACAGGGTCAGCTAAAGGCCAGAGTATGGAAA | 3.61 | 6.61 | 5.01 | 0.751 | 4.45 | 3.02 | 0.329 | 3 | 0.806
24 | CAGCCTAGGTCAGTGCCAGTATAGGAGGAACGTT | 2.5 | 2.55 | 3.53 | 0.655 | 0.856 | 1.44 | 0.501 | -0.0475 | -0.0639
25 | ACCGAAAGGTCGTGAGGTGAGTATACAGAAAGGC | 2.84 | 4.64 | 4.01 | 1.74 | 5.25 | 3.48 | 1.28 | 3.62 | 0.625
26 | TTACCAAGGTGAAAGGTGGTTGATGCACGCCTTG | 0.622 | 0.898 | 0.626 | -0.437 | 1.61 | 1.73 | 0.529 | 0.184 | -0.166

Row | Sequence | PBM binding z-score [1] | PBM binding z-score [2] | PBM binding z-score [3] | PBM binding z-score [4] | PBM binding z-score [5] | PBM binding z-score [6] | PBM binding z-score [7] | PBM binding z-score [8] | PBM binding z-score [9]
27 | TAGCCTAGGTCATTGGGCCAGTCTAGTACGCATC | 2.48 | 3.76 | 3.79 | 1.52 | 2.52 | 2.67 | 0.501 | 1.98 | 0.896
28 | CCGACTGAGGCATAAGGTTACCATAAGCCAGCCC | 1.13 | 0.506 | 0.395 | 0.281 | 0.885 | 2.07 | 1.53 | 0.114 | 0.195
29 | TCTGGCAGGCCAGAGGGTCACTCAAGAGGTACGG | 2.63 | 2.81 | 1.94 | -0.443 | 2.6 | 1.62 | -0.676 | 1.5 | 0.353
30 | CAGCCTAGGTCAGGGCCACTATAGGAGGAACGTT | 2.67 | 3.08 | 3.7 | 0.123 | 1.84 | 2.19 | 0.516 | 0.305 | -0.129
31 | GCTAGCGGGCCATTTGGGTCACTCAATGACGGGC | 1.54 | 0.986 | 1.19 | -0.841 | 0.742 | 1.94 | 0.129 | 0.753 | 0.0296
32 | AGTCAAAGTTCACTAGGTAACGTAGGATTCAGCT | 3.85 | 4.87 | 5.63 | 4.05 | 3.74 | 1.98 | 0.256 | 3.71 | 3.59
33 | CGTCCAACGTCAAAGGTCAGTGAAGAGATGACGG | 4.22 | 4.66 | 5.08 | 0.458 | 5.09 | 2.5 | 0.106 | 2.8 | 0.685
34 | CCTGCTAGGTTATGGTCAGCTAATCTACAGTATG | 0.748 | 0.34 | 0.636 | 0.299 | 0.0468 | 0.383 | -0.417 | -0.216 | -0.337
35 | ACAGACAGGTGAGTGAAAGTAACTCAGCTGGACG | -0.349 | 0.188 | 0.291 | -0.517 | 0.309 | -0.377 | -0.737 | -0.256 | -0.536
36 | AGTTAAAGTTCACTAGGTAACGTAAGATTCAGCT | 3.53 | 4.38 | 4.95 | 3.86 | 3.07 | 1.92 | 0.252 | 3.64 | 3.22
37 | CTCGAAAGGTCGGGCTCAGGTGAGTATACCAAAC | 2.49 | 4.07 | 3.19 | 0.869 | 3 | 3.46 | 1.06 | 1.5 | 0.356
38 | CGTGCAAGGTCATAGGAGGTCAGTGAAGACAGAT | 5.38 | 7.04 | 7.51 | 4.08 | 7.22 | 5.44 | 2.87 | 6.87 | 4.63
39 | TGAATGAGGTTAAAGATCACGGAACGTGGCGTCG | 0.603 | 2.83 | 1.49 | 0.843 | 5.25 | 2.72 | 0.0245 | 2.22 | 0.625
40 | AGGCAAAGTTCACTAGGTAACGTAAGATTCAGCT | 3.64 | 4.78 | 5.51 | 4.22 | 3.75 | 2.15 | 0.37 | 3.88 | 4.15
41 | CCTTACGGGTCACTCCAGGATATAGCATCGGAGT | 2.33 | 4.02 | 3.98 | 1.43 | 4.06 | 4.39 | 0.217 | 2.88 | 1.23
42 | CCGACTGCGGCAAGGTTACCATAACGCACAGCCA | 1 | 0.707 | 0.42 | 0.215 | 1.07 | 1.4 | 0.537 | 0.302 | 0.321
43 | CCTCTGAGGACAACAGGAGGTCAGAGCTGCCAGA | 3.48 | 3.66 | 3.51 | 1.29 | 1.78 | 3.92 | 3.02 | 2.17 | 1.69
44 | GCTATTAGTTCAAAGGGCAACCGAATGATTCTCG | 2.95 | 3.39 | 2.76 | 3.02 | 4.05 | 1.74 | -0.325 | 2.63 | 1.87
45 | CCTGCTAGGTCATGGCCAGCTAATCTACAGTATG | 3.06 | 3.9 | 4.02 | 1.3 | 2.92 | 3.02 | 0.915 | 1.43 | 0.188
46 | CGTCCAAGGTCATAGGAGGACAGTGAAGACAGAT | 4.12 | 5.65 | 6.13 | 3.71 | 5.55 | 4.99 | 2.83 | 5.21 | 3.3
47 | CAAACTAGGTCAAGCTCAAAGTCGGTTTGTGCCA | 3.34 | 4.06 | 4.98 | 1.53 | 2.55 | 3.2 | 1.34 | 1.7 | 0.374
48 | AGAACGAGGGCAATGCGTTGATAGCACGGGTGGC | 0.934 | 1.05 | 1.65 | 1.2 | 0.834 | 0.775 | -0.0819 | 1.16 | 1.17
49 | GCGACTGGGACATCAGCAGGTTACCATAACTTAA | 0.428 | -0.00527 | 0.0107 | -0.5 | 0.176 | 0.674 | 0.0254 | -0.302 | -0.459
50 | TGAATGAGGGTATAAGATCAGGGAACGTTGCAAA | -0.0361 | 0.617 | 0.546 | -0.155 | 0.383 | 0.461 | -0.277 | 0.217 | 0.159
51 | TCTATTAATTGATTAGGGCAACCGAAACAGCGGA | 0.555 | 0.404 | 0.432 | 0.717 | 0.315 | 0.691 | 0.741 | 0.405 | 1.36
52 | GCTGCTAGGTCAACTGATGGTCAGCTTAAGCTCG | 3.69 | 5.24 | 5.28 | 1.76 | 3 | 3.07 | 0.988 | 1.62 | -0.0541
